In the supplement of paper PMC7595190:

What was measured:
Assay in all cases: CellTox Green cytotoxicity fluorescence relative to DMSO vehicle (fold of vehicle RFU); higher = more cell death (loss of membrane integrity), active = 2 or more
[1] = test system: CMK
Outline: (§1)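 CellTox Green reagent was added when MV4-11, CMK and Kasumi-1 cells were seeded at 4.0 × 10^4 cells per well, and single compounds from the Selleckchem apoptosis library were added at final 0.01, 0.1 and 1 µM in DMSO (vehicle 0.1% DMSO). Fluorescence at Ex 485 nm and Em 520 nm was read after 24, 48 and 72 h at 37 °C, 5% CO2. The reported cytotoxicity corresponds to loss of membrane integrity, given as fold of the DMSO vehicle.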

[2] = test system: Kasumi-1
Outline: as §1

[3] = test system: MV4-11
Outline: as §1

Measured: CellTox Green cytotoxicity fluorescence

CC(=O)N1c2ccc(-c3ccc(C(=O)O)cc3)cc2[C@H](Nc2ccc(Cl)cc2)C[C@@H]1C
inactive: [1]; 0.01 µM, 24 h 0.995 | [1]; 0.01 µM, 48 h 1.1 | [1]; 0.01 µM, 72 h 0.996 | [1]; 0.1 µM, 24 h 1.2 | [1]; 0.1 µM, 48 h 1.71 | [1]; 0.1 µM, 72 h 1.37 | [1]; 1 µM, 24 h 1.33 | [1]; 1 µM, 48 h 1.93 | [1]; 1 µM, 72 h 1.57 | [2]; 0.01 µM, 24 h 0.959 | [2]; 0.01 µM, 48 h 0.98 | [2]; 0.01 µM, 72 h 1.03 | [2]; 0.1 µM, 24 h 1.06 | [2]; 0.1 µM, 48 h 1.36 | [2]; 0.1 µM, 72 h 1.49 | [2]; 1 µM, 24 h 1.09 | [2]; 1 µM, 48 h 1.66 | [2]; 1 µM, 72 h 1.92

CCCCNc1ncc2c(-c3ccc(CN4CCN(C)CC4)cc3)cn([C@H]3CC[C@H](O)CC3)c2n1
inactive: [1]; 0.01 µM, 24 h 0.987 | [1]; 0.01 µM, 48 h 0.978 | [1]; 0.01 µM, 72 h 1 | [1]; 0.1 µM, 24 h 1.07 | [1]; 0.1 µM, 48 h 1.31 | [1]; 0.1 µM, 72 h 1.32 | [1]; 1 µM, 24 h 1.13 | [1]; 1 µM, 48 h 1.75 | [1]; 1 µM, 72 h 1.98 | [2]; 0.01 µM, 24 h 1.06 | [2]; 0.01 µM, 48 h 1.01 | [2]; 0.01 µM, 72 h 1.02 | [2]; 0.1 µM, 24 h 1.05 | [2]; 0.1 µM, 48 h 1.18 | [2]; 0.1 µM, 72 h 1.32 | [2]; 1 µM, 24 h 1.1 | [2]; 1 µM, 48 h 1.62 | [2]; 1 µM, 72 h 1.93 | [3]; 0.01 µM, 24 h 1.03 | [3]; 0.01 µM, 48 h 1.16 | [3]; 0.01 µM, 72 h 1.28 | [3]; 0.1 µM, 24 h 1.04 | [3]; 0.1 µM, 48 h 1.47 | [3]; 1 µM, 24 h 1.08 | [3]; 1 µM, 48 h 1.7
active: [3]; 0.1 µM, 72 h 2.1 | [3]; 1 µM, 72 h 2.22

O=C1C(=O)N(Cc2ccc(Cl)c(Cl)c2)c2ccccc21 [Apoptosis Activator 2]
inactive: [1]; 0.01 µM, 24 h 1.01 | [1]; 0.01 µM, 48 h 1.02 | [1]; 0.01 µM, 72 h 1.01 | [1]; 0.1 µM, 24 h 1.03 | [1]; 0.1 µM, 48 h 1.04 | [1]; 0.1 µM, 72 h 1.02 | [1]; 1 µM, 24 h 0.981 | [1]; 1 µM, 48 h 1.01 | [1]; 1 µM, 72 h 0.986 | [2]; 0.01 µM, 24 h 0.997 | [2]; 0.01 µM, 48 h 1 | [2]; 0.01 µM, 72 h 1.01 | [2]; 0.1 µM, 24 h 1 | [2]; 0.1 µM, 48 h 0.985 | [2]; 0.1 µM, 72 h 0.971 | [2]; 1 µM, 24 h 1.02 | [2]; 1 µM, 48 h 1.04 | [2]; 1 µM, 72 h 1.04

COCC[n+]1c2c(n(Cc3cnccn3)c1C)C(=O)c1ccccc1C2=O [Sepantronium Bromide]
active: [2]; 1 µM, 48 h 2.08 | [2]; 1 µM, 72 h 2.15
inactive: [1]; 0.01 µM, 24 h 0.916 | [1]; 0.01 µM, 48 h 0.91 | [1]; 0.01 µM, 72 h 0.922 | [1]; 0.1 µM, 24 h 0.955 | [1]; 0.1 µM, 48 h 1.02 | [1]; 0.1 µM, 72 h 0.927 | [1]; 1 µM, 24 h 1.06 | [1]; 1 µM, 48 h 1.53 | [1]; 1 µM, 72 h 1.41 | [2]; 0.01 µM, 24 h 1.02 | [2]; 0.01 µM, 48 h 1.03 | [2]; 0.01 µM, 72 h 1.11 | [2]; 0.1 µM, 24 h 1.08 | [2]; 0.1 µM, 48 h 1.41 | [2]; 0.1 µM, 72 h 1.57 | [2]; 1 µM, 24 h 1.5

CNC(=O)c1ccccc1Nc1cc(Nc2ccc(N3CCOCC3)cc2OC)ncc1C(F)(F)F
inactive: [1]; 0.01 µM, 24 h 0.924 | [1]; 0.01 µM, 48 h 0.935 | [1]; 0.01 µM, 72 h 0.912 | [1]; 0.1 µM, 24 h 0.928 | [1]; 0.1 µM, 48 h 0.933 | [1]; 0.1 µM, 72 h 0.917 | [1]; 1 µM, 24 h 0.946 | [1]; 1 µM, 48 h 1.02 | [1]; 1 µM, 72 h 0.957 | [2]; 0.01 µM, 24 h 0.924 | [2]; 0.01 µM, 48 h 0.952 | [2]; 0.01 µM, 72 h 0.976 | [2]; 0.1 µM, 24 h 0.976 | [2]; 0.1 µM, 48 h 0.988 | [2]; 0.1 µM, 72 h 0.96 | [2]; 1 µM, 24 h 0.928 | [2]; 1 µM, 48 h 1.03 | [2]; 1 µM, 72 h 1.08 | [3]; 0.01 µM, 24 h 0.941 | [3]; 0.01 µM, 48 h 0.941 | [3]; 0.01 µM, 72 h 0.949 | [3]; 0.1 µM, 24 h 0.936 | [3]; 0.1 µM, 48 h 0.967 | [3]; 0.1 µM, 72 h 0.972 | [3]; 1 µM, 24 h 0.979 | [3]; 1 µM, 48 h 1.18 | [3]; 1 µM, 72 h 1.39

CCCCCCCCCCCC1=C(O)C(=O)C=C(O)C1=O [Embelin]
inactive: [1]; 0.01 µM, 24 h 1.03 | [1]; 0.01 µM, 48 h 1.04 | [1]; 0.01 µM, 72 h 1.09 | [1]; 0.1 µM, 24 h 0.994 | [1]; 0.1 µM, 48 h 0.99 | [1]; 0.1 µM, 72 h 0.973 | [1]; 1 µM, 24 h 0.986 | [1]; 1 µM, 48 h 1.04 | [1]; 1 µM, 72 h 1.05 | [2]; 0.01 µM, 24 h 0.991 | [2]; 0.01 µM, 48 h 0.988 | [2]; 0.01 µM, 72 h 0.992 | [2]; 0.1 µM, 24 h 1.01 | [2]; 0.1 µM, 48 h 0.999 | [2]; 0.1 µM, 72 h 0.996 | [2]; 1 µM, 24 h 1.02 | [2]; 1 µM, 48 h 1.03 | [2]; 1 µM, 72 h 1.04 | [3]; 0.01 µM, 24 h 1.01 | [3]; 0.01 µM, 48 h 1 | [3]; 0.01 µM, 72 h 1 | [3]; 0.1 µM, 24 h 1 | [3]; 0.1 µM, 48 h 0.999 | [3]; 0.1 µM, 72 h 1 | [3]; 1 µM, 24 h 1.02 | [3]; 1 µM, 48 h 1 | [3]; 1 µM, 72 h 1.01

N#CC(=Cc1ccc(-c2cc(Cl)ccc2Cl)o1)C(=O)Nc1cccc2ncccc12
inactive: [1]; 0.01 µM, 24 h 0.949 | [1]; 0.01 µM, 48 h 0.938 | [1]; 0.01 µM, 72 h 0.947 | [1]; 0.1 µM, 24 h 0.993 | [1]; 0.1 µM, 48 h 0.99 | [1]; 0.1 µM, 72 h 0.992 | [1]; 1 µM, 24 h 1 | [1]; 1 µM, 48 h 1.05 | [1]; 1 µM, 72 h 1.03 | [2]; 0.01 µM, 24 h 1 | [2]; 0.01 µM, 48 h 0.958 | [2]; 0.01 µM, 72 h 0.958 | [2]; 0.1 µM, 24 h 0.998 | [2]; 0.1 µM, 48 h 0.979 | [2]; 0.1 µM, 72 h 0.979 | [2]; 1 µM, 24 h 0.939 | [2]; 1 µM, 48 h 0.916 | [2]; 1 µM, 72 h 0.917
